From PubChem BioAssay (NCI)
Compounds without any hit were thinned out: in the full panel of roughly 83,000, 20% have a hit.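 Step 1: grow cells in 96-well plates. Step 2: add test compound at a single concentration. Step 3: incubate 48 h. Step 4: record percent growth.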 A number with no mark means an inactive call. Active and inactive are the calls of the source. The calls were made as follows: active = growth percent below 10; inactive = the rest.

Assays:
Experiment in all cases: NCI-60 one-dose screen, 48 h (100 = growth as untreated, 0 = no growth, -100 = all killed)
Details in all cases: 10 µM unless noted
HCT-15 colon = test system: HCT-15 colon
HT29 colon = test system: HT29 colon
SNB-75 CNS = test system: SNB-75 CNS
SNB-19 CNS = test system: SNB-19 CNS
U251 CNS = test system: U251 CNS
PC-3 prostate = test system: PC-3 prostate
SK-MEL-5 melanoma = test system: SK-MEL-5 melanoma
UACC-62 melanoma = test system: UACC-62 melanoma
LOX IMVI melanoma = test system: LOX IMVI melanoma
SK-MEL-28 melanoma = test system: SK-MEL-28 melanoma
SK-MEL-2 melanoma = test system: SK-MEL-2 melanoma
EKVX NSCLC = test system: EKVX NSCLC
SN12C renal = test system: SN12C renal
UO-31 renal = test system: UO-31 renal
ACHN renal = test system: ACHN renal
CAKI-1 renal = test system: CAKI-1 renal
A498 renal = test system: A498 renal
CCRF-CEM leukemia = test system: CCRF-CEM leukemia
MOLT-4 leukemia = test system: MOLT-4 leukemia
TK-10 renal = test system: TK-10 renal

Compound | growth (HCT-15 colon) | growth (HT29 colon) | growth (SNB-75 CNS) | growth (SNB-19 CNS) | growth (U251 CNS) | growth (PC-3 prostate) | growth (SK-MEL-5 melanoma) | growth (UACC-62 melanoma) | growth (LOX IMVI melanoma) | growth (SK-MEL-28 melanoma) | growth (SK-MEL-2 melanoma) | growth (EKVX NSCLC) | growth (SN12C renal) | growth (UO-31 renal) | growth (ACHN renal) | growth (CAKI-1 renal) | growth (A498 renal) | growth (CCRF-CEM leukemia) | growth (MOLT-4 leukemia) | growth (TK-10 renal)
CC(C)c1ccc2c(c1)CCC1C2CCCC1(C)NCc1ccccc1 (stereo unspecified) | 6.42% (active) | 16.2% | 85.3% | 104% | 48% | 85.4% | 27.5% | -27.4% (active) | 52.1% | -32% (active) | 26.8% | 80.3% | 66.9% | 45.4% | 90.6% | 63.1% | 91.5% | 48.3% | 39.9% | –
CC1OC(n2c3ccccc3c3c4c(c5c6ccccc6[nH]c5c32)C(=O)N(CCN[C@H]2CCC[C@@H]2N)C4=O)CC(O)C1O (stereo partly specified) | 82.6% | 12.9% | 24.1% | 17% | 14.5% | 16.8% | 23.7% | 42.1% | 20.3% | 68.6% | – | 45.9% | 17.9% | 66.8% | 45.6% | 85.7% | 77.9% | 27.1% | 7.62% (active) | 52.8%
CCOC(=O)C(CCCCC(NC(C)=O)(C(=O)OCC)C(=O)OCC)(NC(C)=O)C(=O)OCC | 106% | 100% | 95.3% | 110% | 104% | 101% | 104% | 99.5% | 98.3% | 97% | 95.9% | – | 101% | 87.3% | 104% | 104% | 115% | – | 109% | 97.9%
CCOC(=O)c1cc(N)nc2ccccc12 | 107% | 97.4% | 112% | 106% | 103% | 104% | 106% | 108% | 96.7% | 123% | 99.9% | 108% | 109% | 103% | 105% | 102% | 95% | – | 100% | –
COc1ccc(-c2ccc(-c3ccc(C(=N)N)s3)s2)cc1 | -73.7% (active) | -81.9% (active) | -84.2% (active) | -61.9% (active) | -70.3% (active) | -92.8% (active) | -97.8% (active) | -91% (active) | -74.7% (active) | -75.5% (active) | -78.4% (active) | – | -51.8% (active) | -71.4% (active) | -92.8% (active) | -82.8% (active) | -73.9% (active) | – | -56.2% (active) | -90.7% (active)
O=c1c2cc(Br)cc(Br)c2nc(-c2ccc(Cl)cc2)n1/N=C/c1cccc(F)c1 | 75.2% | 62.1% | -0.938% (active) | 57.6% | 43.3% | 67% | 70.9% | 74.6% | 62.4% | 85.1% | – | 59.2% | 53.5% | 19.7% | 10.8% | 14.5% | 101% | 48.8% | 64.8% | 22.3%
ClC1=NC(Cl)C(Cl)=N/C1=N\c1ncn[nH]1 (stereo unspecified) | -71.9% (active) | -62.8% (active) | 68.9% | 111% | -50.5% (active) | 20.3% | 74.1% | 83.6% | -50.7% (active) | 15.1% | -5.62% (active) | – | 26.3% | -81.7% (active) | -92.4% (active) | -75.9% (active) | 121% | – | -52.2% (active) | -75.9% (active)
C=CCOC(=O)C1=C(C)NC2=C(C(=O)CCC2)C1c1ccc(F)cc1 (stereo unspecified) | 105% | 101% | 80.3% | 85.2% | – | 90.1% | 98.8% | 80.6% | 97.1% | 101% | 101% | 102% | 92.1% | 76.1% | 89.6% | 84.7% | 99.3% | 98.1% | 93.6% | 111%
COc1cc(OC)c(C(=O)/C=C/c2cccc(OC(C)=O)c2)cc1CC=C(C)C | 55% | 84.2% | 77.5% | 101% | 44.6% | 36% | 64.2% | 47.3% | 48.3% | 67.8% | – | 107% | 62.1% | – | 74.9% | 241% | 120% | 9.5% (active) | 32% | 162%
COc1ccc(C2NC(=O)c3cc4c(cc3N2)OCO4)cc1 (stereo unspecified) | 12.5% | 5.16% (active) | 5.9% (active) | 34% | 17.2% | 27.9% | 11.9% | 25.3% | 39.9% | 39.8% | – | 58.1% | 31.6% | 67.3% | 46.3% | 55.2% | 8.76% (active) | 14.8% | 16.5% | 52.8%
CC(C)(C)OC(=O)N1CCCN(CCNc2nccc(-c3c(-c4cccc(O)c4)nc4sccn34)n2)S1(=O)=O | 99.9% | 56.7% | 84% | 126% | – | 85% | 86.9% | 12.1% | 32.3% | 45.4% | 103% | 112% | 82.7% | 74.5% | 66.6% | 49.4% | 127% | 75.8% | 90.8% | 121%
CCCCCCCCCCCC1=NC(C)(C)CN1C(C)C | 11.8% | 0.372% (active) | 52% | 86.7% | – | 34.6% | -24.7% (active) | -51.3% (active) | 34.6% | -54.7% (active) | 60.9% | 57.5% | 61% | 38% | 61.6% | 46.6% | 76.7% | 29.3% | – | 81.6%
CCOC(=O)C1C(=O)C=C(c2ccccc2)CC1c1sc(N(C)Cc2ccccc2)nc1Cl (stereo unspecified) | 94.3% | 91.2% | 89.1% | 89.7% | – | 76.4% | 92.7% | 61.4% | 88.2% | 109% | 84.4% | 87.9% | 94.3% | 76.1% | 95.3% | 68.7% | 107% | 84% | 71.1% | 107%
Cc1ccc(OC2=C(C#N)C(=N)N3C(=NN2)Sc2c(C)ccc(C)c23)cc1 | 104% | 116% | 96.5% | 118% | – | 82.4% | 96.3% | 98.7% | 96.7% | 106% | 121% | 91.5% | 106% | 82.7% | 99% | 86% | 94.9% | 94.9% | 89.1% | 129%
CC(C)(C)c1ccc(C(=O)Nc2sc3cc(O)ccc3c2C(N)=O)cc1 | 43.9% | 23.8% | 95.9% | 94.1% | – | 79.2% | 96.6% | 104% | 23.3% | 87.5% | 114% | 94.6% | 78% | 65.6% | 74.1% | 77.3% | 107% | 50% | – | 133%
O=C(/C=C/c1ccco1)c1ccccc1O | 93.1% | 112% | 108% | 102% | – | 95.9% | 111% | 103% | 95.2% | 111% | 108% | 104% | 102% | 87.5% | 102% | 99.3% | 106% | 76.5% | 118% | 122%
Cc1ccc(C)c(NC(=O)c2sc3c(=O)[nH]cnc3c2C)c1 | 49.8% | 34.9% | 81.1% | 91.7% | 86.1% | 83.4% | 74.4% | 61.1% | 85% | 89.3% | – | 85% | 101% | 74.9% | 116% | 64.5% | 70.3% | 83.1% | 69.9% | 77.8%
